Results filed as inconclusive are left out. A number with no mark means an inactive call. Calls of active or inactive are those of the source. Calls come from the whole dose curve; as a rule, active = well fitted inhibition curve with a large enough effect; inconclusive = small, poorly fitted or top-dose-only effect; inactive = no such curve, though single readings can be large or run the other way.
Biological target: Cytochrome P450 3A4 (Homo sapiens) (UniProt P08684)
Assay: qHTS Assay for Inhibitors and Substrates of Cytochrome P450 3A4 (AID 884); note: nearly all actives have a fitted effect of over 50% in size
Settings: recombinant CYP3A4, Luciferin-PPXE luminescence; series mostly up to 57.1 µM; activity change, negative = inhibition: at the top concentration
In short: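 Luminescent readout of luciferin produced by CYP3A4 (20 nM) dealkylation of Luciferin-PPXE, 25 uM (its KM). NADPH-driven reaction ran 60 min at RT after 10 min compound preincubation; data scaled to 57 uM ketoconazole as 100% inhibition.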
% is set by controls: 0 for no effect and ±100 for the full control effect; potency is the fitted concentration of half-maximal effect.

Sequence of Cytochrome P450 3A4 (Homo sapiens) (P08684 whole entry, looked up): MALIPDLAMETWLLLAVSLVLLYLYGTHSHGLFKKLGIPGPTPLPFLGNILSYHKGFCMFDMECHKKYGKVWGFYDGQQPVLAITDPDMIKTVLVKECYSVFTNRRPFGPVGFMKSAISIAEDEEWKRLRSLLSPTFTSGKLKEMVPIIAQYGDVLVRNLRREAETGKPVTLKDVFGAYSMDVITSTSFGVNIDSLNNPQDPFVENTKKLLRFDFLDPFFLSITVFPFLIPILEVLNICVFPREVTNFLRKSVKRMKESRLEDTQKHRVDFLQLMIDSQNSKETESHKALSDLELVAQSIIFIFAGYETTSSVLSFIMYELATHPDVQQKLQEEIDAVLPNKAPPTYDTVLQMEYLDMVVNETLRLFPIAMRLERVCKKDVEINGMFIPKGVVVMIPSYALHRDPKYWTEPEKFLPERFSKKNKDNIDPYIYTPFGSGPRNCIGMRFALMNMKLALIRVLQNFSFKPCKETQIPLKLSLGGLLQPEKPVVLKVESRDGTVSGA

Structure (SMILES)	activity change, negative = inhibition [%]	Potency
O=C(O)c1cc(C2CC2)nc2ccccc12	-21.3	–
COC(=O)[C@@H]1C[C@@]2(O)[C@H](O)[C@H](O)[C@H](O)C[C@H]2N1Cc1cc(F)ccc1F	-21.8	–
O=C(O)c1ccc(NS(=O)(=O)c2ccsc2C(=O)O)c(O)c1	-12.7	–
COC(=O)c1ccc(C23CC4(C2)[C@H](CN(Cc2ccc(-c5ccccc5)cc2)[C@@H]4c2ccccc2)C3c2ccc(Cl)nc2)cc1 (stereo not given in full)	-20.2	–
O=C(N[C@@H](Cc1ccccc1)C(=O)O)c1ccccc1	-10.1	–
Cn1c(=O)c(C(=O)COC(=O)c2cc(-c3ccccc3)nc3ccccc23)c(N)n(Cc2ccccc2)c1=O	-23.5	–
Cn1c(=O)c(C(=O)COC(=O)c2cc(C(F)(F)F)nc3c(C(F)(F)F)cccc23)c(N)n(Cc2ccccc2)c1=O	-27.7	–
C#CC(C)OC(=O)C(C)NC(=O)c1ccccc1 (stereo not given)	-13.5	–
CC1=C(C(=O)OCc2ccccc2)C(C2CC2)NC(=O)N1CCCCCC(=O)O (stereo not given)	-19.6	–
COC(=O)c1ccc(C23CC4(C2)[C@H](CN(Cc2ccc(C(F)(F)F)cc2)[C@@H]4c2ccccc2)C3c2ccc(C(F)(F)F)cc2)cc1 (stereo not given in full)	-25	–
O=Cc1ccc(B(O)O)cc1	-5.49	–
CN(C)c1nc(N)c(C(=O)Nc2cccnc2)nc1Cl	-45.9	–
COC(=O)[C@@H]1C[C@@]2(O)[C@@H](O)[C@@H](O)[C@@H](O)C[C@H]2N1Cc1ccc(C)s1	-12.2	–
NC(=O)NCc1ccccc1	-3.44	–
Cn1c(=O)c(C(=O)COC(=O)c2cc(C3CC3)nc3ccccc23)c(N)n(Cc2ccccc2)c1=O	-15.2	–
O=C(O)/C=C/c1cccc(B(O)O)c1	-21.7	–
COC(=O)[C@@H]1C[C@@]2(O)[C@H](O)[C@H](O)[C@H](O)C[C@H]2N1C/C=C/c1ccccc1	-16.6	–
CCC1=C2CC[C@H]3C(=O)N(c4ccccc4)C(=O)[C@H]3[C@H]2[C@@]2(C)C(=O)N(Cc3ccccc3)C(=O)N2C1=O	-54	–
CN(C)/C=N/c1cc(=O)n(Cc2ccccc2)c(=O)n1C	-19.8	–
COC(=O)c1ccc(C23CC4(C2)[C@H](CN(Cc2ccc(C(F)(F)F)cc2)[C@@H]4c2ccccc2)C3c2ccc(Cl)nc2)cc1 (stereo not given in full)	-28.9	–

Structure (SMILES)	activity change, negative = inhibition [%]	Potency
COc1cc(/C=C/C(=O)N2CCCCC2=O)cc(OC)c1OC	-22	–
COC(=O)[C@@H]1C[C@@]2(O)[C@H](O)[C@H](O)[C@H](O)C[C@H]2N1CC1CCCCC1	-24.4	–
Cn1c(N)c(C(=O)COC(=O)c2cc(C(F)(F)F)nc3c(C(F)(F)F)cccc23)c(=O)n(C)c1=O	-12.2	–
OB(O)c1csc2ccccc12	-20.3	–
Cn1c(N)c(C(=O)COC(=O)c2cc(C(F)(F)F)nc3ccccc23)c(=O)n(C)c1=O	9.74	–
CCC1=C2CC[C@H]3C(=O)N(C)C(=O)[C@H]3[C@H]2[C@@]2(C)C(=NCC(=O)OC)OC(=O)N2C1=O	-23.8	–
COC(=O)[C@@H]1C[C@@]2(O)[C@@H](O)[C@@H](O)[C@@H](O)C[C@H]2N1C/C=C/c1ccccc1	-37.6	–
CN(C)/C=N/c1cc(=O)[nH]c(=O)n1CC1CC1	-3.92	–
FC(F)(F)c1cccc(-c2noc(-c3cc(-c4ccccc4)c(C(F)(F)F)s3)n2)c1	-19.9	–
CC(C)Cn1c(N)c(C(=O)COC(=O)c2cc(C3CC3)nc3ccccc23)c(=O)n(C)c1=O	-20.4	–
N#Cc1ccc(C23CC4(C2)[C@H](CN(Cc2ccc(C(F)(F)F)cc2)[C@@H]4c2ccccc2)C3c2ccc(C(F)(F)F)cc2)cc1 (stereo not given in full)	-26.7	–
Cn1c(N)cc(=O)n(Cc2ccccc2)c1=O	-42.5	–
N=C(N)c1ccc(N2CCN(C3CCN(CC(=O)O)CC3)CC2)cc1	-7.22	–
CN1CCN(C(=O)c2nc3ccc(Cl)cc3[nH]2)CC1	-19	–
CCC1=C(OC(=O)N(CC)CC)N2C(=O)OC(=NCCOC)[C@]2(C)[C@H]2C1=CC[C@H]1C(=O)N(CC)C(=O)[C@H]12	–	7.94 µM (active)
COC(=O)[C@@H]1C[C@@]2(O)[C@@H](O)[C@@H](O)[C@@H](O)C[C@H]2N1Cc1ccc(C(F)(F)F)cc1	-34.5	–
COC(=O)[C@@H]1C[C@@]2(O)[C@@H](O)[C@@H](O)[C@@H](O)C[C@H]2N1Cc1ccc(-c2ccccc2)cc1	-15.1	–
CCC1=C2CC[C@H]3C(=O)NC(=O)[C@H]3[C@H]2[C@@]2(C)C(=NCC(=O)OC)OC(=O)N2C1=O	-14.8	–
NC(=O)NCC1CC1	-15.7	–
CCC1=C2CC[C@H]3C(=O)NC(=O)[C@H]3[C@H]2[C@@]2(C)C(=NCCOC)OC(=O)N2C1=O	-30.8	–

Reference: PubChem BioAssay (NCATS)
